# From PubChem BioAssay (NCI)
# This is part of a sample that, as a whole, favours compounds with a hit. Of some 83,000 tested, about 20% had one in any assay.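 Assay: single dose, 48 h. Readout: percent growth (0 = no net growth; negative = cell death). Active: <10.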 A number with no mark means an inactive call. Activity calls are given as the source filed them.
# Columns and labels:
# Test in all cases: NCI-60 one-dose screen, 48 h (100 = growth as untreated, 0 = no growth, -100 = all killed)
# Settings in all cases: 10 µM
# NCI-H23 lung = test system: NCI-H23 lung
# NCI-H226 lung = test system: NCI-H226 lung
# NCI-H322M lung = test system: NCI-H322M lung
# NCI-H460 lung = test system: NCI-H460 lung
# A549/ATCC NSCLC = test system: A549/ATCC NSCLC
# COLO 205 colon = test system: COLO 205 colon
# DU-145 prostate = test system: DU-145 prostate
# K-562 leukemia = test system: K-562 leukemia
# MALME-3M melanoma = test system: MALME-3M melanoma
# MDA-MB-231 breast = test system: MDA-MB-231 breast
# RXF 393 renal = test system: RXF 393 renal
# SF-268 CNS = test system: SF-268 CNS
# SF-295 CNS = test system: SF-295 CNS
# SF-539 CNS = test system: SF-539 CNS
# UACC-257 melanoma = test system: UACC-257 melanoma
# 786-0 renal = test system: 786-0 renal
# M14 melanoma = test system: M14 melanoma
# NCI-H522 lung = test system: NCI-H522 lung
# HOP-92 NSCLC = test system: HOP-92 NSCLC
Compound,growth (NCI-H23 lung),growth (NCI-H226 lung),growth (NCI-H322M lung),growth (NCI-H460 lung),growth (A549/ATCC NSCLC),growth (COLO 205 colon),growth (DU-145 prostate),growth (K-562 leukemia),growth (MALME-3M melanoma),growth (MDA-MB-231 breast),growth (RXF 393 renal),growth (SF-268 CNS),growth (SF-295 CNS),growth (SF-539 CNS),growth (UACC-257 melanoma),growth (786-0 renal),growth (M14 melanoma),growth (NCI-H522 lung),growth (HOP-92 NSCLC)
COc1ccc(Cl)cc1Nc1nc(C(F)(F)F)ccc1C(=O)N/N=C/c1cc(OC)c(OC)c(OC)c1,54.9%,30.7%,8.92% (active),21.4%,59.4%,12.8%,38.4%,24.1%,-6.88% (active),-5.79% (active),-10.2% (active),8.43% (active),19.8%,17.1%,54.8%,–,–,–,–
CC(C)(C)c1ccc(S(=O)(=O)N[C@H]2CC[C@H]3[C@@H]4CCc5cc(OS(=O)(=O)O)ccc5[C@H]4CC[C@]23C)cc1,56.8%,52.4%,61%,26.2%,31.6%,13.8%,63.3%,22%,41.8%,26.4%,9.08% (active),51.2%,44.7%,82.4%,68.2%,50%,54.2%,–,–
CCCC1(CN2c3ccccc3Sc3ccc(Cl)cc32)CCN(CC)C1 (stereo not drawn),5.21% (active),32.4%,25.5%,-100% (active),18.6%,-80.8% (active),-32.3% (active),-61.9% (active),-61.5% (active),-28.4% (active),-33.7% (active),25.9%,-89.4% (active),-7.27% (active),4.91% (active),-95.7% (active),-93.2% (active),-75.2% (active),–
O=C(CI)OCC(COC(=O)CI)OC(=O)CI,65.9%,97.1%,112%,98.9%,104%,33.2%,59.5%,41.6%,24.3%,91.3%,24.7%,93.2%,94.8%,114%,76.5%,45.9%,83.2%,–,–
COc1ccc(C(=O)CC(CC(=O)c2ccc(OC)cc2)c2c(C)nn(-c3ccccc3)c2Cl)cc1,90.7%,92.8%,96.5%,97.5%,95.1%,117%,110%,–,92.4%,90.9%,98.4%,101%,92.2%,–,118%,86.3%,90.5%,79.4%,–
CC(=O)/C(=C/c1ccc(Br)cc1)C(=O)c1ccccc1,99.5%,87.8%,115%,103%,94%,111%,81.6%,30.7%,–,77.4%,–,67.4%,88.9%,96.7%,78.3%,84.5%,69.9%,85.2%,–
CCCCC/C=C/C/C=C/CCCCCCCC1=NC(C)(C)CN1C(C)C,20.7%,86.5%,108%,-32.3% (active),–,-87.2% (active),63.1%,-30.9% (active),56.3%,36.6%,25.1%,55.6%,31.2%,65.7%,25.7%,62.4%,–,–,–
COC(=O)c1cc2oc(/C=C3/SC(=S)N(N)C3=O)cc2n1Cc1ccccc1,58.4%,57%,39.4%,40.5%,53.4%,75%,32.7%,7.35% (active),-69.9% (active),6.49% (active),-19.1% (active),46.4%,68%,44.7%,49.6%,–,–,–,-69% (active)
O=C(CCl)Oc1ccc(OC(=O)CCl)cc1,78.3%,96.5%,101%,95%,96%,–,88.6%,93.6%,88.4%,81.1%,109%,93.8%,108%,72.8%,89.1%,82%,85.9%,-14.1% (active),–
CC(C)(C)c1ccc(S(=O)(=O)N[C@H]2CC[C@H]3[C@@H]4CCc5cc(O)ccc5[C@H]4CC[C@]23C)cc1,50.3%,55.7%,78.7%,33.7%,28.5%,8.52% (active),62.9%,17%,25.6%,33.7%,12%,50.9%,–,78.7%,68.7%,49.6%,45.8%,31.8%,–
Cc1ccc(-c2c3c(N)nc(-c4cccnc4)nc3nc3c2c(C)nn3-c2ccccc2)cc1,97.9%,52.2%,76.8%,85%,68.4%,83.6%,98.1%,86.7%,91.9%,75.9%,79%,80.7%,96.1%,45.8%,–,80.9%,97.3%,–,46.5%
CC(=O)OC1C=CC(OC(C)=O)O1 (stereo not drawn),89.4%,80%,101%,96.5%,103%,97.1%,101%,91.1%,89.7%,97.7%,112%,97.4%,93.5%,112%,94%,94.6%,89.5%,79.2%,–
CCCCC1(O)CCCCC1,108%,97.3%,105%,108%,103%,99.1%,101%,96.1%,97.2%,103%,98.8%,103%,97.6%,118%,102%,92.6%,99.3%,–,–
COc1cc(C2CC(c3cc(Cl)c(C)cc3O)=NN2c2ccc(S(N)(=O)=O)cc2)cc(OC)c1OC (stereo not drawn),3.07% (active),23.5%,41.3%,-67.7% (active),24.2%,-100% (active),35.9%,–,31.9%,-8.53% (active),-2.73% (active),24.6%,22%,2.6% (active),44.7%,–,-26.5% (active),8.94% (active),–
NC(N)=N/N=C(\c1ccccc1)C(O)c1ccccc1 (stereo not drawn),101%,96.1%,101%,–,102%,101%,112%,90.7%,96.2%,100%,98.8%,–,102%,111%,101%,98.3%,97.3%,82.5%,95%
CCOc1ccccc1/C=N\N=C\c1ccccc1O,87.7%,104%,93.8%,107%,108%,108%,98.8%,75.5%,96.5%,78.7%,121%,94.7%,105%,107%,107%,106%,97.3%,99.8%,–
CCN1C(=O)CC(SC2CC(=O)N(CC)C2=O)C1=O (stereo not drawn),95.9%,104%,110%,109%,104%,81.4%,101%,82.7%,97.6%,105%,111%,96.1%,106%,100%,100%,101%,97.6%,96.1%,–
CC1(C)N=C(N)N=C(N)N1c1cccc(C#N)c1,75.2%,67.9%,64.6%,22.3%,29.4%,66.8%,46.7%,20.7%,70.7%,78.4%,50.7%,29.8%,35.3%,46.2%,73.3%,35.8%,40%,65.6%,–
